Screens: PubChem, NMMLSC
Rows were chosen to be rich in hits. Some 1.2% of all compounds tested hit in one or more screens of this group.
RGS8-Gao reg: regulators of human RGS8-Galphao interaction | P09471 | multiplexed bead flow cytometry, RGS8-Galphao binding; actives lie on both sides | response (percent of control binding), % at 10 µM | hit rate 0.34% among 220,000; in the data active = response below about 60% or above about 140%; inactive = in between;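 note: Galphao activated as the GDP aluminium fluoride complex binding bead-coupled RGS8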
Target sequence (P09471 whole entry, looked up): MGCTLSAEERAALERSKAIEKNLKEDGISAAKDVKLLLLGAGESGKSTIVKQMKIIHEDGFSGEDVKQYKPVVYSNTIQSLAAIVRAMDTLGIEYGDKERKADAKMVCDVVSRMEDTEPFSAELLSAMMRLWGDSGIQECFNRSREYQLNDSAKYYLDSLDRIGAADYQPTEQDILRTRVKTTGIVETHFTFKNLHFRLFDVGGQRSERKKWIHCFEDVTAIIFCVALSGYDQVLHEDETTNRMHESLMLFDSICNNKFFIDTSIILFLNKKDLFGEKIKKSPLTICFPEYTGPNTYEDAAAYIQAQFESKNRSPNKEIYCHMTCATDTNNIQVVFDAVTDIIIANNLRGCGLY
Avidin fluor: avidin bead compound fluorescence profile | fluorescence (KMESF) at 10 µM | AID 1775 | hit rate 0.38% among 220,000 | Avidin beads, compound fluorescence 488/530 nm, flow cytometry; hits give high values; in the data active = fluorescence above about 47
RGS7-Gao: modulates binding of RGS7 to human Galphao; hit rate 0.35% among 220,000; AID 1439; Multiplexed bead flow cytometry; actives lie on both sides; P09471; binding response (% of control), % at 10 µM; in the data active = binding response below about 49% or above about 150%; inconclusive = no clear call, values can overlap the other calls; inactive = in between;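 note: fluorescent Galphao held in activated GDP-AlF4 state binding bead-coupled RGS7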
RGS16-Gao HTS: regulators of human RGS16-Galphao interaction; O15492+P09471; bead-based flow cytometry RGS16-Galphao binding, fluorescence; actives lie on both sides; binding response (% of control), % at 10 µM; hit rate 0.38% among 220,000; call rule not given here;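 note: Galphao activated by GDP with aluminum fluoride before binding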
Target sequence (O15492 whole entry, looked up): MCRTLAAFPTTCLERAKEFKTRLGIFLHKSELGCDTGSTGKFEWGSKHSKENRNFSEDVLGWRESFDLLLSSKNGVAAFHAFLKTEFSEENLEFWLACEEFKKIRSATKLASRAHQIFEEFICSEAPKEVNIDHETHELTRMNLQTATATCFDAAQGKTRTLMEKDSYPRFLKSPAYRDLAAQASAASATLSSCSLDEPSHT
Target sequence (P09471 whole entry, looked up): as the sequence (P09471 whole entry, looked up) above
RGS4-Gao reg: human RGS4-Galphao interaction regulation; P09471; Multiplexed bead flow cytometry, RGS4-Galphao binding; actives lie on both sides; binding response (% of control), % at 10 µM; hit rate 0.33% among 220,000; in the data active = binding response below about 49% or above about 150%; inactive = in between;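 note: fluorescent Galphao activated with aluminum fluoride binding bead-coupled RGS4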
GSH fluor: GSH bead compound fluorescence profile; GSH beads flow cytometry, compound fluorescence 488/530 nm; hits give high values; fluorescence (KMESF) at 10 µM; hit rate 0.25% among 190,000; AID 1776; in the data active = fluorescence above about 89;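 note: glutathione beads carrying GST-tagged Bcl family fusion proteins plus one bare bead set; values are compound well signal with DMSO vehicle wells as background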
Numbers without * were called inactive; ? = inconclusive; . = not tested or not shown; [ ] = dose if it differs, or a comment.

SMILES	RGS8-Gao reg	Avidin fluor	RGS7-Gao	RGS16-Gao HTS	RGS4-Gao reg	GSH fluor
CC(C)(CN1CCN(C(c2ccccc2)c2ccccc2)CC1)NS(=O)(=O)c1ccccc1	103.1	6	?	100.6	100.4	.
CCOC(=O)c1cnn(-c2ncnc3sc4c(c23)CCC4)c1N	102.2	52*	116.2	125.0	121.2	23
Cc1c(N=Cc2ccc[nH]2)c(=O)n(-c2ccccc2)n1C	95.4	56*	105.8	93.2	99.4	20
C[C@@]12CC(=O)NC1N(C(=O)c1ccccc1)C(c1ccccc1OC(=O)c1ccccc1)C2 (some centres undefined)	99.8	7	103.0	105.1	99.7	250*
COc1cc(/C=N\Nc2ccc([N+](=O)[O-])cc2)ccc1OCC(=O)Nc1ccc(C)c(C)c1	100.2	61*	95.1	103.4	92.3	13
COc1ccc(CCCC(=O)N/N=C/c2ccccc2OC)cc1	103.2	3	98.8	106.2	101.2	10
C[C@@H](Oc1ccccc1)c1nnn(Cc2ccccc2)c1-c1c([C@@H](C)Oc2ccccc2)nnn1Cc1ccccc1	102.9	9	?	102.2	101.0	.
COc1ccccc1NC(=O)Cc1cccs1	99.4	13	99.0	100.7	98.7	25
Cc1c(Br)c(C(F)(F)F)nn1CC(=O)NCCCn1ccnc1	101.2	10	99.6	99.9	99.0	27
COc1ccc(OCCSc2nnc(-c3ccccc3)n2N)cc1	99.1	63*	117.7	101.4	104.1	28
COc1cccc(OC)c1C(=O)NC(=S)Nc1ccc2oc(=O)ccc2c1	103.2	12	101.8	100.4	100.9	10
Cc1cc(N2CCCCC2)nc(N2CCOCC2)n1	105.7	111*	124.6	109.5	110.2	35
Cn1c(=O)n(Cc2ccc(Cl)cc2)c(=O)c2c1nc1n2CCN1Cc1ccco1	99.4	8	100.4	103.6	101.0	3
CC(=O)Oc1ccc2oc3c(c2c1)C(=O)CCC3	99.9	8	98.8	96.2	98.2	260*
CCOc1cc2oc(=O)c3c(c2cc1Cl)CCC3	103.8	74*	147.8	114.6	107.1	29
CCCCNC(=O)CCn1c(=O)c2ccccc2n(Cc2ccc(Cl)cc2)c1=O	93.8	7	98.2	76.2	98.3	5
COc1ccccc1-c1nn2c(=O)cc(C)nc2s1	102.3	7	101.8	105.4	103.9	254*
O=C(CNC(=O)c1ccccc1Br)N/N=C/c1ccc(O)cc1	99.7	11	?	101.2	99.3	11
O=C1c2cccc3c([N+](=O)[O-])ccc(c23)C(=O)N1CCc1ccccn1	97.5	8	?	96.3	96.3	.
Cc1ccc(S(=O)(=O)N2CCOCC2)cc1C(=O)NCCCn1ccnc1	93.4	7	92.7	94.0	91.5	31
Cc1oc(C)c2c(=O)ccc3c(c12)OC(N)=C(C#N)C3c1ccccc1Cl (centres undefined)	101.9	23	97.1	101.3	101.6	138*
O=C(c1ccc([N+](=O)[O-])c(CS(=O)(=O)c2ccc(Cl)cc2)c1)N1CCCC1	82.7	13	92.7	37.3	92.6	11
COC(=O)CSc1nnc(SCc2ccc(OC)cc2)s1	99.9	50*	103.6	102.2	100.4	26
CCCc1cc(C(=O)N2CCN(C(c3ccccc3)c3ccccc3)CC2)no1	102.3	7	97.0	101.0	98.7	18
Cc1occc1-c1nnc(SCCCC(=O)c2ccc(F)cc2)n1C	100.2	8	95.2	93.4	96.3	259*
SMILES	RGS8-Gao reg	Avidin fluor	RGS7-Gao	RGS16-Gao HTS	RGS4-Gao reg	GSH fluor
Cc1cccc(S(=O)(=O)NCCC(=O)OC(C)C(=O)NC(=O)NC2CCCCC2)c1 (centres undefined)	98.9	8	98.8	101.3	99.0	258*
O=[N+]([O-])c1ccc(Cl)c(/C=N/Nc2nc(N3CCOCC3)nc(N3CCOCC3)n2)c1	82.7	354*	91.9	20.5	103.6	61
O=C(CSc1nnc(-c2ccccc2Cl)o1)Nc1ccccn1	98.9	8	89.6	102.3	95.2	26
CCO[C@@H]1OC(C(=O)NC2CC2)=C[C@H](C2CC2)[C@H]1CCCO	96.8	9	?	101.7	99.4	.
O=C(NNc1ccccc1[N+](=O)[O-])Nc1cccc(Cl)c1	103.0	7	?	105.8	102.5	.
CO/N=C/C(=N\Nc1ccc(C)cc1)C(=O)c1ccc(OC)cc1	105	10	105	107	101	14
N#C/C(=C/Nc1ccccc1)c1ccsc1	104.3	51*	110.2	105.2	103.0	15
O=C(NNS(=O)(=O)c1ccc(F)cc1F)c1csc(-c2cccnc2)n1	103.5	3	?	107.1	105.6	.
O=C(CSc1nnc(SCc2ccccc2)s1)N/N=C/c1c(Cl)cccc1Cl	104.7	5	104.7	106.1	106.5	13
CCOc1cc(/C=N\Nc2ccc([N+](=O)[O-])cc2)ccc1OCC(=O)Nc1ccc(C)c(C)c1	98.5	32	95.2	92.7	93.5	16
CC1N(O)C(C)(C)C(c2ccccc2)=[N+]1[O-] (centres undefined)	81.4	3	83.9	77.4	81.7	103*
Cc1cccc(C)c1N(Cc1ccccc1F)S(C)(=O)=O	97.7	11	99.6	98.0	97.9	11
CC(C)CN1CCNC(=O)C1CC(=O)NCc1cnn(-c2cccc(F)c2)c1 (centres undefined)	102.5	6	96.5	98.2	100.1	16
Cc1cc(C)c2nc(NC(=O)[C@@H](NC(=O)c3cccc(S(=O)(=O)N4CCOCC4)c3)C(C)C)sc2c1	105.0	13	98.6	111.1	102.4	6
Cc1cc(-c2csc(N)n2)c(C)n1-c1ccc(Cl)c(Cl)c1	102.1	6	105.6	80.5	98.6	9
Cc1ccc(NC(=O)c2ccccc2CCc2ccccc2)c(C)c1	99.7	56*	122.2	102.7	102.4	33
COc1ccc(/C=C/C(=O)c2ccccc2O)cc1	103.2	69*	148.4	107.4	159.0*[activator]	17
CCN(CC)c1ccc(C(=O)N/N=C(\C)c2ccc(OC)c(OC)c2)cc1	101.0	14	99.7	102.8	100.9	19
CCOC(=O)COc1c(Br)cc(/C=C2\SC(=O)N(CC(=O)N3CCCC3)C2=O)cc1OC	101.0	80*	122.3	103.1	103.2	44
CC(Oc1ccc(Cl)cc1Cl)c1nc(-c2ccc(NC(=O)c3ccccn3)cc2)no1 (centres undefined)	102.1	7	104.0	98.7	104.1	108*
COc1cccc2cc(C(=O)N3CCCCC3C)c(=O)oc12 (centres undefined)	109.7	5	109.7	109.1	112.6	120*
COc1ccc(Cn2c(=O)[nH]c3cc(C(=O)NCc4ccc5c(c4)OCO5)ccc3c2=O)cc1	100.0	65*	109.2	105.6	101.8	19
